From the supplement of paper PMC10849652
About 8,800 targets were measured; listed, in parts, are those with a hit and a random draw of the rest. About 0.5% of all pairs of compound and target were hits. A number with no mark means an inactive call.

Tests used:
Test in all cases: log2 fold change, soluble protein after heating vs DMSO (PISA); higher = thermal stabilisation; K562 lysate, 10 uM; active = over 0.2 and 3.5 SD of the protein, either way, in both replicates (recomputed)
nilotinib = compound: Cc1cn(-c2cc(NC(=O)c3ccc(C)c(Nc4nccc(-c5cccnc5)n4)c3)cc(C(F)(F)F)c2)cn1 [nilotinib]
Method in brief: (§1)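 Pellets of K562 cells were dounce-homogenised in PBS pH 7.4 with 1 mM MgCl2, and the crude extract was held at 1 mg/mL protein for a 30 min treatment with 10 μM compound. Aliquots were heated for 3 min over 48°C-58°C and pooled before NP-40 was added to 0.5% at 4°C. The supernatant from 21,000xg for 90 min was quantified by TMTpro 16plex LC-MS/MS with channel sums equalised. Values are reported from duplicates as log-two fold change in thermal stability relative to solvent controls.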

[1] = compound: Cc1nc(Nc2n[nH]c3c2CN(C(=O)N[C@H](CN(C)C)c2ccccc2)C3(C)C)c2sccc2n1
Method in brief: as §1

dasatinib = compound: Cc1nc(Nc2ncc(C(=O)Nc3c(C)cccc3Cl)s2)cc(N2CCN(CCO)CC2)n1 [dasatinib]
Method in brief: as §1

[2] = compound: Cc1ncc(-c2ccnc(Nc3ccc(S(C)(=O)=O)cc3)n2)n1C(C)C
Method in brief: as §1

[3] = compound: Cn1cc(-c2ccc3c(c2)CCN3C(=O)Cc2cccc(C(F)(F)F)c2)c2c(N)ncnc21
Method in brief: as §1

quisinostat = compound: Cn1cc(CNCC2CCN(c3ncc(C(=O)NO)cn3)CC2)c2ccccc21 [quisinostat]
Method in brief: as §1

tipifarnib = compound: Cn1cncc1[C@@](N)(c1ccc(Cl)cc1)c1ccc2c(c1)c(-c1cccc(Cl)c1)cc(=O)n2C [tipifarnib]
Method in brief: as §1

[4] = compound: NC(=O)Nc1cc(-c2cccc(F)c2)sc1C(=O)N[C@H]1CCCNC1
Method in brief: as §1

[5] = compound: NC(=O)c1cnc(N[C@@H]2CCCC[C@@H]2N)nc1Nc1cccc(-n2nccn2)c1
Method in brief: as §1

[6] = compound: NC1(c2ccc(-c3nc4ccn5c(=O)[nH]nc5c4cc3-c3ccccc3)cc2)CCC1
Method in brief: as §1

UniProt Q14149, sequence (Q14149 whole entry, looked up): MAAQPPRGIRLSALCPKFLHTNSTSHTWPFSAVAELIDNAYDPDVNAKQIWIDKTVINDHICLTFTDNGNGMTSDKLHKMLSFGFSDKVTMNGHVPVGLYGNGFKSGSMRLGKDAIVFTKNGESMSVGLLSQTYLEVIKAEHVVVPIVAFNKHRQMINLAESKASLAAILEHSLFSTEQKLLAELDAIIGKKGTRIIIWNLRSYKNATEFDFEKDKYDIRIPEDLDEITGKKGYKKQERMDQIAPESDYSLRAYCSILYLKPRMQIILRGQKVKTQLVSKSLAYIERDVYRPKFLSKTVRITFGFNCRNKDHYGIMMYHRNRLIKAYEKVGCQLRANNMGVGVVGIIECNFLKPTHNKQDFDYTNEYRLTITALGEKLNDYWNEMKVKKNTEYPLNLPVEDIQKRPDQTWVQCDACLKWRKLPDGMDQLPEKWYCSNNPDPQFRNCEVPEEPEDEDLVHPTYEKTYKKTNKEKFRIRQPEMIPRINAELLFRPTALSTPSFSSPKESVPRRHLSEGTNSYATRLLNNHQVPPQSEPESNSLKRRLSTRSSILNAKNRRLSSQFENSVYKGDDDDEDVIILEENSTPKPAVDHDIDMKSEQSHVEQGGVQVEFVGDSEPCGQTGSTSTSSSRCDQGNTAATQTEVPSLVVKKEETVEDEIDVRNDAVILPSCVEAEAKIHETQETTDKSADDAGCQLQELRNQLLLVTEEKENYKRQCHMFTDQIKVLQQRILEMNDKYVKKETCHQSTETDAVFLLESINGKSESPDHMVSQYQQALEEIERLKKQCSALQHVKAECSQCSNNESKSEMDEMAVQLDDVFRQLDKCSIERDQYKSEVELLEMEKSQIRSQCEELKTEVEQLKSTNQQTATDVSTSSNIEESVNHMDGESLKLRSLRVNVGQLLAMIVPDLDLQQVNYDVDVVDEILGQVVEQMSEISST
UniProt Q13163, sequence (Q13163 whole entry, looked up): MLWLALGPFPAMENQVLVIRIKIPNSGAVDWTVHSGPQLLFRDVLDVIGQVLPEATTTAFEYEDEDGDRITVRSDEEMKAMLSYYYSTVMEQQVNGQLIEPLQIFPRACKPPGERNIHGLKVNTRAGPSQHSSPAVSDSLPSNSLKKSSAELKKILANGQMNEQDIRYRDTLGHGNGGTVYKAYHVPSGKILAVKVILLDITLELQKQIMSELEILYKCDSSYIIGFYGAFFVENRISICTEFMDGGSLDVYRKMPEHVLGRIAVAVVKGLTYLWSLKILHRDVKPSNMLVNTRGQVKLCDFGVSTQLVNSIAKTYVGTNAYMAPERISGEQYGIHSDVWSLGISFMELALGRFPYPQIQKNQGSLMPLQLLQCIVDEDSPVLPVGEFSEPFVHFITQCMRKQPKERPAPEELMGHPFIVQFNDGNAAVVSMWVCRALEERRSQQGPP
UniProt Q8N5J2, sequence (Q8N5J2 whole entry, looked up): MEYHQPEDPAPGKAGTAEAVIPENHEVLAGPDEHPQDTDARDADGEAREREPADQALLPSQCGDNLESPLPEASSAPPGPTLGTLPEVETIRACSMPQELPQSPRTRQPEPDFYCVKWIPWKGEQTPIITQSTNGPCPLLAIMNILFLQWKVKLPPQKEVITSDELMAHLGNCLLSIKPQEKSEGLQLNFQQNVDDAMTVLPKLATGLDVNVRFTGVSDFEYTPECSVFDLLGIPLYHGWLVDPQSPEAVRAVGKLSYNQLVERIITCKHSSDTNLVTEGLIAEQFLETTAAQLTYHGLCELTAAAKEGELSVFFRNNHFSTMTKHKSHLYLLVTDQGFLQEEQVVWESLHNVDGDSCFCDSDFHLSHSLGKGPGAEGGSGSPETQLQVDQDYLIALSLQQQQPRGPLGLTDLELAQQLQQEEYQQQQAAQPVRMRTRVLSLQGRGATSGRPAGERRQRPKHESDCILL
UniProt O95819, sequence (O95819 whole entry, looked up): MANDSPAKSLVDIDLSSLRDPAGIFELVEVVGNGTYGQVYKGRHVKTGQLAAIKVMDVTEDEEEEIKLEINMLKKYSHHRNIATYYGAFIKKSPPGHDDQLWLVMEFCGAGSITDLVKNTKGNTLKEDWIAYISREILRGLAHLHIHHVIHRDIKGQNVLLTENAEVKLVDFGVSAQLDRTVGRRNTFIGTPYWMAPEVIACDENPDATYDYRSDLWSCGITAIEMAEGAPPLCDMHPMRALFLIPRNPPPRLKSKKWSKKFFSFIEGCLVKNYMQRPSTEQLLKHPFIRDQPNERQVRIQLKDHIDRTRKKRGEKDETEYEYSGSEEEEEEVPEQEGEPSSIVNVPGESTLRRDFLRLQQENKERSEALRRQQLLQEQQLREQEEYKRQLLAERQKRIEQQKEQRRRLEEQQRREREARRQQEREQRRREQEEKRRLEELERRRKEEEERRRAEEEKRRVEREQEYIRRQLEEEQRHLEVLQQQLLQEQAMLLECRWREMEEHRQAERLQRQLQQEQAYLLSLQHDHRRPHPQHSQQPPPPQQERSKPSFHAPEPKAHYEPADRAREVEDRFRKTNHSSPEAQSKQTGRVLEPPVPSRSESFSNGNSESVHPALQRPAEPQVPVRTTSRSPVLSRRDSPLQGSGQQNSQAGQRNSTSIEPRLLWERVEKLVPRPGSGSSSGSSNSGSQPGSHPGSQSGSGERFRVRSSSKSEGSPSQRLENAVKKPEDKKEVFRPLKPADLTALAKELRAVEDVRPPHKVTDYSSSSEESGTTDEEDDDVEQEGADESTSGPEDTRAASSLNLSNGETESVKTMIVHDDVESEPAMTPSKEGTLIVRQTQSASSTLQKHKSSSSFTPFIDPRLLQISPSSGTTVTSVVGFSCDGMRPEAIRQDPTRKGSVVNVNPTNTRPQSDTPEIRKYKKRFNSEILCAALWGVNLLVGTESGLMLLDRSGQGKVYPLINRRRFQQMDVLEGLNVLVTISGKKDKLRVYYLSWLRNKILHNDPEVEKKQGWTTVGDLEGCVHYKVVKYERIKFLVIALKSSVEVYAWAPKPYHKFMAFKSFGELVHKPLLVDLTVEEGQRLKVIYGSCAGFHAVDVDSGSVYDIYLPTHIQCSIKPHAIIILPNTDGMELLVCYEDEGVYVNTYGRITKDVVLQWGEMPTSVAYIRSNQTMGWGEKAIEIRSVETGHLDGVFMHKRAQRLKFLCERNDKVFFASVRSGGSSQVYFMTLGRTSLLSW
UniProt Q96EM0, sequence (Q96EM0 whole entry, looked up): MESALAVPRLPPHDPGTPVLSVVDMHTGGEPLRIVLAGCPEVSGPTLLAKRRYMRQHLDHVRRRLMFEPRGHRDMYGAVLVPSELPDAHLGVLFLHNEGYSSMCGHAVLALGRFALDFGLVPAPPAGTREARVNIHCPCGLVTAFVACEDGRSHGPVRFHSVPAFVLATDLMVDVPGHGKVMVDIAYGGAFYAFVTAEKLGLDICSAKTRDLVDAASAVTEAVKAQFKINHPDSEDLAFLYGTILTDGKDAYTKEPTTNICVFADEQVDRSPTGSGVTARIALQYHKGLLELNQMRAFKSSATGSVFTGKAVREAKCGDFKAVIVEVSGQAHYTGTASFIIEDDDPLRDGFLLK
UniProt Q9H204, sequence (Q9H204 whole entry, looked up): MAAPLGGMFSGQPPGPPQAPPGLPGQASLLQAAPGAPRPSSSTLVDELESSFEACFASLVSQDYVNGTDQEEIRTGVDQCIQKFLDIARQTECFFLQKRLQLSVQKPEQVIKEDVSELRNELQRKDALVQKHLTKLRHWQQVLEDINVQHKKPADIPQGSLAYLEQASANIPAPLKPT
UniProt P10620, sequence (P10620 whole entry, looked up): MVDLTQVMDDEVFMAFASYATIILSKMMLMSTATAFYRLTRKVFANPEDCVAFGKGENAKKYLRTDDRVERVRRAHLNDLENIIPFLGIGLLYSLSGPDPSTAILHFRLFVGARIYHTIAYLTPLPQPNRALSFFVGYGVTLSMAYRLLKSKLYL
UniProt Q96T76, sequence (Q96T76 whole entry, looked up): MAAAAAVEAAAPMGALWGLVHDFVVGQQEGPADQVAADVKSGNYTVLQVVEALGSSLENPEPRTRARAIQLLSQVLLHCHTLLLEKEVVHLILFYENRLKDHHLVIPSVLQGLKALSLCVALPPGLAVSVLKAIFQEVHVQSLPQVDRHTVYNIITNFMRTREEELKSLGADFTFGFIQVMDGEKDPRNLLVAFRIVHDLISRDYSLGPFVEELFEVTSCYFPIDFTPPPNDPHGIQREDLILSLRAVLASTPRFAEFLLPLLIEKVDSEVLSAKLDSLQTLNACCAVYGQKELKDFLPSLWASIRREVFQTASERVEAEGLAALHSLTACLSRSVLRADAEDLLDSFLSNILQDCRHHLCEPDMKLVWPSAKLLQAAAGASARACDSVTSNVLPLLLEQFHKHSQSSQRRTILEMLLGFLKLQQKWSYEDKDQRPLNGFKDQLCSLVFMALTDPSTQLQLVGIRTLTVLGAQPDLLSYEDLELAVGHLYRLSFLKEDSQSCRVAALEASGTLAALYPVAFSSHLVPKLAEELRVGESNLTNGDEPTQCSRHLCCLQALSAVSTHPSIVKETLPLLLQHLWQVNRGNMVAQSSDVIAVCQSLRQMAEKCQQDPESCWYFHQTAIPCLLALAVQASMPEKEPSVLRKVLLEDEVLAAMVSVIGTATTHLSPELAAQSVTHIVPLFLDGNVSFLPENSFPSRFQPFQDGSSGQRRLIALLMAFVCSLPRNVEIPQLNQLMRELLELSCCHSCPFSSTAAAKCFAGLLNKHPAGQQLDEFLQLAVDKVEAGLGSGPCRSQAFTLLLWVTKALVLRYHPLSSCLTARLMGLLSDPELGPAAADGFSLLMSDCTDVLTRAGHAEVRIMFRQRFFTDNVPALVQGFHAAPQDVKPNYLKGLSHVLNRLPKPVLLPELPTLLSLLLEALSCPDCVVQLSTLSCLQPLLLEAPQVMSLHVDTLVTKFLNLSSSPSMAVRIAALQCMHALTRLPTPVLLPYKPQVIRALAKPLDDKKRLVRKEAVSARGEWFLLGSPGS
UniProt O95777, sequence (O95777 whole entry, looked up): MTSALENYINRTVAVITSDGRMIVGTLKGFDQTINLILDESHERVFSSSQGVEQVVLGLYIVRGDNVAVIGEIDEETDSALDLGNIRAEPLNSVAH

Row | Target | log2 fold change (nilotinib) | log2 fold change [1] | log2 fold change (dasatinib) | log2 fold change [2] | log2 fold change [3] | log2 fold change (quisinostat) | log2 fold change (tipifarnib) | log2 fold change [4] | log2 fold change [5] | log2 fold change [6]
1 | LPIN1 isoform 7 (UniProt Q14693) | -0.032 | 0.026 | -0.107 | 0.182 | 0.028 | -0.032 | -0.104 | 0.035 | -0.04 | 0.003
2 | LRIF1 (UniProt Q5T3J3) | -0.147 | 0.086 | 0.047 | 0.022 | -0.011 | 0 | 0.057 | -0.008 | -0.163 | -0.056
3 | MORC3 (UniProt Q14149) | 0.001 | 0.012 | 0.006 | -0.015 | 0.046 | -0.018 | -0.01 | 0.037 | -0.017 | -0.004
4 | MGST1 (UniProt P10620) | 0.033 | -0.002 | -0.012 | -0.017 | 0.014 | -0.029 | 0.02 | 0.085 | -0.007 | -0.012
5 | MAP4K4 isoform 3 (UniProt O95819) | -0.108 | 0.03 | -0.103 | 0.002 | 0.006 | -0.103 | 0.038 | 0.27 (active) | 0.02 | -0.032
6 | KIF21A isoform 5 (UniProt Q7Z4S6) | 0.011 | 0.036 | 0.001 | 0 | 0.001 | -0.011 | -0.048 | 0.048 | -0.009 | -0.028
7 | LPCAT1 (UniProt Q8NF37) | -0.039 | 0.015 | -0.084 | 0.014 | -0.045 | 0.016 | 0.046 | 0.008 | 0.053 | 0.033
8 | L3HYPDH (UniProt Q96EM0) | 0.019 | 0.015 | 0.073 | 0.001 | -0.003 | -0.053 | -0.002 | 0.033 | 0.015 | 0.009
9 | MRPL12 (UniProt P52815) | 0.032 | -0.01 | 0.034 | 0.099 | -0.013 | 0.084 | 0.031 | -0.023 | -0.022 | -0.006
10 | LETM1 (UniProt O95202) | 0.038 | -0.021 | -0.008 | 0.048 | 0.007 | 0.043 | 0.008 | -0.012 | -0.011 | -0.024
11 | MMS19 isoform 8 (UniProt Q96T76) | -0.014 | 0.019 | -0.043 | 0.018 | -0.011 | -0.056 | -0.002 | 0.053 | 0.014 | 0.004
12 | MGAT5 (UniProt Q09328) | 0.035 | 0.01 | -0.005 | 0.012 | 0.002 | 0.051 | -0.02 | -0.019 | 0.022 | -0.003
13 | MOSPD2 (UniProt Q8NHP6) | 0.054 | -0.146 | 0.006 | -0.009 | 0.015 | -0.096 | 0.089 | -0.034 | -0.043 | -0.026
14 | LAGE3 (UniProt Q14657) | -0.065 | 0.186 | 0.006 | -0.055 | 0.021 | -0.03 | 0.1 | 0.013 | 0.017 | 0.084
15 | MAP2K2 (UniProt P36507) | -0.03 | 0.205 | 0.445 (active) | 0.065 | -0.031 | 0 | -0.006 | 0.495 (active) | 0.033 | -0.002
16 | MAP2K4 isoform 2 (UniProt P45985) | -0.013 | 0.052 | -0.014 | 0.248 | 0.046 | -0.112 | -0.023 | 0.019 | 0.063 | 0
17 | MAPKAPK5 (UniProt Q8IW41) | -0.003 | 0.056 | 0.011 | 0.064 | 0.024 | -0.222 | -0.065 | 0.519 (active) | -0.006 | -0.006
18 | MARK3 (UniProt P27448) | 0.013 | -0.004 | -0.186 | -0.05 | 0.014 | 0.172 | -0.072 | -0.08 | -0.029 | -0.06
19 | LARS (UniProt Q9P2J5) | 0.012 | 0.003 | -0.065 | -0.012 | 0.038 | -0.005 | -0.006 | 0.034 | 0 | -0.024
20 | MINDY1 isoform 3 (UniProt Q8N5J2) | -0.03 | 0.154 | -0.086 | 0.271 | 0.159 | -0.006 | 0.022 | -0.072 | 0.548 (active) | 0.038
21 | MAP2K5 (UniProt Q13163) | 0.019 | -0.086 | -0.229 | -0.143 | 0.079 | -0.152 | -0.015 | 0.925 (active) | 0.035 | -0.048
22 | MAPK6 (UniProt Q16659) | -0.065 | 0.085 | 0.032 | 0.05 | 0.039 | -0.003 | -0.081 | 0.055 | 0.017 | -0.028
23 | LSM8 (UniProt O95777) | 0.132 | 0 | 0.012 | 0.045 | 0.004 | -0.043 | 0.048 | -0.02 | -0.035 | 0.033
24 | LRPPRC (UniProt P42704) | -0.019 | -0.004 | -0.062 | 0.012 | 0.056 | -0.003 | -0.027 | 0.052 | 0.047 | 0.004
25 | MAPK14 isoform 2 (UniProt Q16539) | 0.523 | 0.041 | 0.879 (active) | 0.037 | 0.033 | -0.031 | -0.039 | -0.035 | 0.076 | -0.018
26 | MED28 (UniProt Q9H204) | 0.053 | 0.053 | -0.004 | 0.053 | -0.006 | -0.007 | 0.015 | -0.013 | -0.005 | -0.014
27 | MINK1 (UniProt Q8N4C8) | -0.227 | -0.206 | -0.077 | 0.199 | -0.016 | -0.062 | 0.289 | 0.782 (active) | -0.023 | 0.02
